Assay [1] is described as follows: ATG_CRE_CIS: Attagene CIS-FACTORIAL HepG2 Assay for human cAMP Responsive Element (CRE) binding protein 3 (AID 2282926). The note with it: HepG2 CRE cis-reporter, Attagene multiplexed mRNA; actives raise or lower the signal. The essentials: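 Capillary electrophoresis of 6-FAM-labelled, HpaI-digested PCR products quantified reporter transcripts. These came from HepG2 transiently transfected with cis-element reporters and exposed to test chemicals for 24 hours, with DMSO defining baseline activity.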

In assay [2] the target is CCAAT/enhancer-binding protein beta (Homo sapiens) (UniProt P17676). Put plainly: ATG_C_EBP_CIS: Attagene CIS-FACTORIAL HepG2 Assay for human CCAAT/Enhancer Binding Protein (C/EBP) beta (AID 2282927). To be noted: HepG2 Attagene cis-factorial transcription factor reporter; actives raise or lower the signal. A digest of the protocol: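 Transiently transfected HepG2 (MRTU library, endogenous TF-driven promoters); 24 h dosing; total RNA → oligo(dT) RT → PCR → 6-FAM primer extension → HpaI digest → CE; fit bidirectionally vs DMSO.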
CCAAT/enhancer-binding protein beta (Homo sapiens), sequence (P17676 whole entry, looked up): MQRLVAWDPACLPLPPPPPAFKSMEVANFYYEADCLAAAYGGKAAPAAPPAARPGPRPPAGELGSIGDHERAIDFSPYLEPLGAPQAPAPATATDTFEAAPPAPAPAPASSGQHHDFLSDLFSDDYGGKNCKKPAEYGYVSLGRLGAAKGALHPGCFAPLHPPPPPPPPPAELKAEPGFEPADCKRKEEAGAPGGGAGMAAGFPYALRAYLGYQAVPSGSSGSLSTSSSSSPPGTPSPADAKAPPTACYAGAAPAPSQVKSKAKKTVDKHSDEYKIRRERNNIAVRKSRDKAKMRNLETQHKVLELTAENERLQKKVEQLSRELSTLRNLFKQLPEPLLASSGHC

Assay [3] can be described thus: ATG_CMV_CIS: Attagene CIS-FACTORIAL HepG2 Assay for human CMV (Internal Marker) (AID 2282928).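 Also: endpoint acts as a background internal control marker rather than a target.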 The note with it: HepG2 CMV promoter reporter, transcription factor profiling; actives raise or lower the signal. The essentials:
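Fluorescence intensity of RT-PCR-derived reporter fragments, resolved by capillary electrophoresis, gives the signal. HepG2 liver cells bearing transfected cis-element reporters were treated 24 h; activity in either direction was fit relative to DMSO-treated controls.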

The nature of assay [4]: ATG_DR4_LXR_CIS: Attagene CIS-FACTORIAL HepG2 Assay for human Liver X Receptor (LXR), DR4 submotif (AID 2282929). To be noted: HepG2 Attagene DR4 cis-reporter, mRNA transcription; actives raise or lower the signal. A digest of the protocol:
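Measures endogenous transcription factor activity via a DR4-driven reporter transcript in human HepG2 cells. Compounds incubated 24 h; mRNA quantified by RT-PCR and capillary electrophoresis, analysed as gain or loss of signal versus DMSO.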

The target of assay [5] is Aryl hydrocarbon receptor (Homo sapiens) (UniProt P35869). Put plainly: ATG_Ahr_CIS: Attagene CIS-FACTORIAL HepG2 Assay for human Aryl Hydrocarbon Receptor (Ahr) (AID 2282930). To be noted: HepG2 AhR cis-factorial reporter transcription; actives raise or lower the signal. A digest of the protocol: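 Read-out: reporter mRNA quantified by RT-PCR with fluorescent primer extension and capillary electrophoresis. Human HepG2 liver cells carried transfected cis-promoter reporter units and were exposed to chemical for 24 h; gain or loss fitted relative to DMSO.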
Aryl hydrocarbon receptor (Homo sapiens), sequence (P35869 whole entry, looked up): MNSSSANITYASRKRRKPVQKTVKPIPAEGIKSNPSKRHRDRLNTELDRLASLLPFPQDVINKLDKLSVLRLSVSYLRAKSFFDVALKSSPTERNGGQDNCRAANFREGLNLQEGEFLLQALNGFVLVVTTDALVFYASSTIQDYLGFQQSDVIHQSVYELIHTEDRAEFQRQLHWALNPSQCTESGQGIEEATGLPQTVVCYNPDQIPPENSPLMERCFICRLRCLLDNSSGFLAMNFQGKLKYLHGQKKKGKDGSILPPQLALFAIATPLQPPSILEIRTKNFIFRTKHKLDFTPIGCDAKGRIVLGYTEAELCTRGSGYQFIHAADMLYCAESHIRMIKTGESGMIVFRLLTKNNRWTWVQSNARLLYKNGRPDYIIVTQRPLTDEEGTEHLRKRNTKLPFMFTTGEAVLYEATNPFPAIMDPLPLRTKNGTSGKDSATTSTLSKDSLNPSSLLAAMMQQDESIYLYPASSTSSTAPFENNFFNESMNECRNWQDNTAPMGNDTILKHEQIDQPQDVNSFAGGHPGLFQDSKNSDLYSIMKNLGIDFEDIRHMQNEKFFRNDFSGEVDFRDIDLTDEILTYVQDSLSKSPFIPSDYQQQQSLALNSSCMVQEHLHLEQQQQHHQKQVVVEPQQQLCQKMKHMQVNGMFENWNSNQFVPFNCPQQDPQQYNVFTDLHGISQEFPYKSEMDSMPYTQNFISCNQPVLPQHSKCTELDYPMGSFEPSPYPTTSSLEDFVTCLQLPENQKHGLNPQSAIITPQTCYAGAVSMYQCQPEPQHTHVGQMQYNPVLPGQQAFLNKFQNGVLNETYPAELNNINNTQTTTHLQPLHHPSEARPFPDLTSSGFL

Assay [6] can be described thus: ATG_AP_1_CIS: Attagene CIS-FACTORIAL HepG2 Assay for human Activator Protein 1 (AP-1) (AID 2282931). To be noted: HepG2 Attagene cis-factorial AP-1 reporter mRNA; actives raise or lower the signal. The essentials: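 Bidirectional concentration-response fitting against DMSO controls. Underlying signal: reporter mRNA from cis-promoter constructs in transiently transfected HepG2, measured after 24 h by RT-PCR and capillary electrophoresis.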

Assay [7] is described as follows: ATG_AP_2_CIS: Attagene CIS-FACTORIAL HepG2 Assay for human Activator Protein 2 (AP-2) (AID 2282932). The note with it: HepG2 AP-2 cis-reporter, Attagene transcription factor profiling; actives raise or lower the signal. A digest of the protocol: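 Read-out: fluorescent reporter mRNA via RT-PCR and capillary electrophoresis, 24 h post-dose in transiently transfected HepG2. Endogenous factors drive cis-promoter reporters; gain or loss of signal fitted bidirectionally against DMSO.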

Assay [8] is described as follows: ATG_BRE_CIS: Attagene CIS-FACTORIAL HepG2 Assay for human Bone Morphogenetic Protein (BMP) Response Element (BRE) (AID 2282933). The note with it: HepG2 BMP response element reporter, Attagene transcription factor profiling; actives raise or lower the signal. A digest of the protocol: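 Endogenous transcription factor activity at a BMP response element was monitored in transfected HepG2 cells 24 h after dosing. Fluorescent RT-PCR products were resolved by capillary electrophoresis, and activity was fitted in both directions versus DMSO.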

The target in assay [9] is Transcription factor E2F1 (Homo sapiens) (UniProt Q01094). Kind of assay: ATG_E2F_CIS: Attagene CIS-FACTORIAL HepG2 Assay for human E2F Transcription Factor 1 (AID 2282935). To be noted: HepG2 Attagene cis-reporter, E2F reporter RNA transcripts; actives raise or lower the signal. The essentials: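 Transient MRTU transfection of HepG2; 24 h compound exposure; RNA → oligo(dT) RT → PCR → FAM label → HpaI cut → CE fluorescence. Gain/loss of signal fit against DMSO.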
Transcription factor E2F1 (Homo sapiens), sequence (Q01094 whole entry, looked up): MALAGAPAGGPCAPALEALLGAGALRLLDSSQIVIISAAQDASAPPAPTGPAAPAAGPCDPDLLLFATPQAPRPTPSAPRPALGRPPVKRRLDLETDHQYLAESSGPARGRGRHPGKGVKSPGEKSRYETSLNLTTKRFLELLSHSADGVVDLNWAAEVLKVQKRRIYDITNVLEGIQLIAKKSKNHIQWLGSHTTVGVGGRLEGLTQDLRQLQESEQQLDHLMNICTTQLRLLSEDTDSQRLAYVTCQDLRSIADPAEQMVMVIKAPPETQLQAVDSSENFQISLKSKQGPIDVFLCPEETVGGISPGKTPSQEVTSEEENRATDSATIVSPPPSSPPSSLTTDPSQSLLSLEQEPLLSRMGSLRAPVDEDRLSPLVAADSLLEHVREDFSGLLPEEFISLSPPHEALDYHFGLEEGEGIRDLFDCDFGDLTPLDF

Active and inactive are the calls of the source. The calls were made as follows: active = hit-call score of the fitted dose curve at least 0.9, where 1 is the maximum; inactive = score below 0.9.

Broadly, the AC50 is the concentration at which the activity in the assay is half-maximal. As to `C[C@]12CC[C@H]3[C@@H](CCC4=CC(=O)CC[C@@]43C)[C@@H]1CC[C@@H]2C(=O)CO`, the result in assay [1], in assay [2], in assay [3], in assay [4], in [5] and in [6] was inactive. The result in assay [7] and in assay [9] was inactive. For the same molecule, the concentration at half-maximal activity (AC50) in assay [8] is 100 µM (active).

Turning to `CCCCCCOC(=O)CCCCC`, the molecule was called inactive in [1], in assay [2], in assay [3], in assay [4], in assay [5] and in assay [6]. The result in [7], in assay [8] and in [9] was inactive.

For `CCC(C)CCCC(C)(C)O` (stereo not drawn), the call in assay [1], in assay [2], in assay [3], in assay [4], in [5] and in [6] was inactive. The result in assay [7], in assay [8] and in [9] was inactive.

In the case of `CCCCCCCCCCCCCC(=O)O`, the molecule was classed as inactive in assay [1], in [2], in assay [3], in assay [4], in assay [5] and in [6]. The molecule was called inactive in assay [7], in assay [8] and in assay [9].

Regarding `CC(C)[C@H]1CC[C@@H](C)CC1=O`, the result in assay [1], in assay [2], in [3], in [4], in [5] and in [6] was inactive. Further, the molecule was called inactive in assay [7], in assay [8] and in [9].

On to `O=C1C(c2[nH]c3ccc(S(=O)(=O)O)cc3c2O)=Nc2ccc(S(=O)(=O)O)cc21`, for which the molecule was called inactive in [1], in assay [2], in [3], in assay [4], in assay [6] and in assay [7]. Also, the molecule was called inactive in assay [8] and in assay [9]. For the same molecule, the AC50 in [5] was 27.6 µM (active).

Take `CCCCCCCCCCCCN`: the molecule was classed as inactive in [1], in assay [2], in [3], in [5], in [6] and in assay [7]. In addition, the molecule was classed as inactive in assay [8] and in assay [9]. In addition, in [4], the AC50 was 10.2 µM (active).

As for `COC(C(=O)O)c1ccccc1` (stereo not drawn), the result in assay [1], in assay [2], in [3], in [4], in assay [5] and in assay [6] was inactive. Moreover, the result in [7], in [8] and in assay [9] was inactive.

For the molecule `CCOC(=S)SSC(=S)OCC`, the result in [1], in [2], in assay [3], in assay [4], in [5] and in assay [6] was inactive. Further, the molecule was classed as inactive in assay [7], in [8] and in assay [9].

`COC(=O)Cc1cccc2ccccc12`: the result in assay [1], in assay [2], in assay [3], in assay [4], in assay [5] and in assay [6] was inactive. Moreover, the outcome in assay [7], in assay [8] and in [9] was inactive.

For the molecule `C=CCOC(=O)CCC1CCCCC1`, the result in [1], in [2], in [3], in assay [4], in [5] and in assay [6] was inactive. Also, the outcome in assay [7], in [8] and in assay [9] was inactive.

On to `CC(=O)OCCC(C)CC(C)(C)C` (stereo not drawn), for which the call in assay [1], in assay [2], in assay [3], in [4], in [5] and in [6] was inactive. The molecule was called inactive in [7], in [8] and in assay [9].

Regarding `CCOc1ccccc1OCC`, the outcome in [1], in [2], in [3], in assay [4], in [5] and in assay [6] was inactive. For the same molecule, the call in assay [7], in assay [8] and in [9] was inactive.

Consider `COc1ccc(OC)c(OC)c1`, for which the result in assay [1], in [2], in [3], in [4], in assay [5] and in [6] was inactive. The result in assay [7], in assay [8] and in assay [9] was inactive.

On to `CC(=O)[O][Al][O]C(C)=O`, for which the outcome in [1], in assay [2], in assay [3], in [4], in assay [5] and in assay [6] was inactive. For the same molecule, the molecule was called inactive in assay [7], in [8] and in [9].

Turning to `CCCCCC=CCC(=O)OC`, the result in assay [1], in assay [2], in assay [3], in assay [4], in assay [5] and in assay [6] was inactive. The molecule was called inactive in assay [7], in assay [8] and in assay [9].

As for `CCCCCCOC(=O)CC`, the result in assay [1], in assay [2], in assay [3], in assay [4], in assay [5] and in assay [6] was inactive. The molecule was called inactive in assay [7], in assay [8] and in assay [9].

As to `O=C(Nc1ccccc1)c1cc([N+](=O)[O-])ccc1Cl`, the AC50 in [1] is 5.81 µM (active); in [4], 100 µM (active); in [5] it was 18.4 µM (active); in [6], 100 µM (active); in assay [8] it was 49.9 µM (active). Moreover, the outcome in assay [2], in [3], in assay [7] and in assay [9] was inactive.

Take `O=C[C@H](O)[C@H](O)[C@H](O)CO`: the result in assay [1], in assay [2], in [3], in assay [4], in assay [5] and in assay [6] was inactive. Also, the molecule was called inactive in assay [7], in [8] and in [9].

As for `COC(=O)OC`, the outcome in assay [1], in assay [2], in assay [3], in assay [4], in assay [5] and in [6] was inactive. The call in [7], in [8] and in assay [9] was inactive.

With `CCCCCCCCCCCCCCCCCC(=O)OCC(CC)CCCC` (stereo not drawn), the call in assay [1], in assay [2], in assay [3], in [4], in assay [5] and in assay [6] was inactive. Besides, the molecule was called inactive in [7], in assay [8] and in [9].

Take `CNC[C@H](O)c1cccc(O)c1`: the call in assay [1], in assay [2], in assay [3], in assay [4], in assay [5] and in assay [6] was inactive. For the same molecule, the molecule was called inactive in assay [7], in assay [8] and in assay [9].

For `Cc1cccc(Nc2ccccc2C(=O)O)c1C`, the molecule was called inactive in assay [1], in assay [2], in assay [3], in assay [4], in assay [5] and in assay [6]. Besides, the outcome in [7], in assay [8] and in assay [9] was inactive.

As to `Cc1cccc(C)c1[N+](=O)[O-]`, the call in assay [1], in assay [2], in assay [3], in [4], in [5] and in [6] was inactive. Further, the outcome in assay [7], in [8] and in assay [9] was inactive.

In the case of `Cc1ccc(C=O)cc1`, the result in [1], in assay [2], in assay [3], in assay [4], in [5] and in [6] was inactive. The result in [7], in assay [8] and in assay [9] was inactive.

As to `CCC(C(=O)NC(N)=O)c1ccccc1` (stereo not drawn), the outcome in [1], in assay [2], in assay [3], in assay [4], in assay [5] and in assay [6] was inactive. In addition, the molecule was called inactive in assay [7], in assay [8] and in [9].

As to `CC(C)(C)c1cc(CCC(=O)NN)cc(C(C)(C)C)c1O`, the molecule was called inactive in [1], in assay [2], in assay [3], in [4], in [5] and in [6]. The result in assay [7], in [8] and in assay [9] was inactive.

Values taken from PubChem BioAssay (EPA / NIEHS).
